The full list was thinned out, with hits kept by preference.
AMA1-RON2 inh: disrupts binding of P. falciparum AMA1 to RON2. AlphaScreen AMA1-biotinylated RON2 peptide binding. Potency, µM (doses to about 58.2 µM), for the others: top-dose activity change, negative = inhibition, actives largely listed as inhibitors. 360,000 tested, 0.2% active. AID 720542;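 also: potency is read from the fitted curve at half-maximal effect; 0% = vehicle wells and -100% = peptide control; nearly all actives have a fitted effect of over 45% in size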
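AMA1 (3D7) with his tag at 25 nM final met compounds first, then biotinylated RON2 peptide at 25 nM; detection used donor plus acceptor beads, 10 µg/mL apiece, read by AlphaScreen after 30 min at room temperature.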
Shiga toxin inh: Shiga toxin inhibition; Vero cells, Shiga toxin protein synthesis inhibition reporter; inhibition, % at 38.7 µM; 290,000 tested, 9.2% active; in the data active = inhibition mostly above about 28%, no sharp cut-off; inactive = mostly below about 43%; also: 0% is about no effect
SARS PLpro yeast: inhibitors of SARS-CoV papain-like protease in yeast | S. cerevisiae expressing SARS-CoV PLpro, growth rescue | Potency, µM (top dose mostly 32.9 µM), for inactives: at the highest dose activity, positive = growth rescue, usual class: activators | 330,000 tested, 0.19% active | AID 485353; calls by dose curve; also: potency is read from the fitted curve at half-maximal effect; 0% is about no effect; nearly all actives have a fitted effect of over 55% in size
CHX counter: counter-screen for Shiga toxin inhibitors: cycloheximide protein synthesis inhibition; 300,000 tested, 12% active; max response, %; cell reporter, cycloheximide protein synthesis inhibition counterscreen; AID 2314; in the data active = max response mostly above about 13%, no sharp cut-off; inactive = mostly below about 14%; also: read at 38.3 µM for the half of the compounds with a filed dose; 0% is about no effect
AmpC detergent: AmpC beta-lactamase inhibition with detergent present; AmpC hydrolysis of nitrocefin, absorbance 480 nm, 0.01% Triton; 370,000 tested, 0.041% active; Potency, µM (top dose mostly 114 µM), inactives show top-dose activity change, negative = inhibition, usual class: inhibitors; AID 485294;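 also: potency is read from the fitted curve at half-maximal effect; 0% = no-compound wells and -100% = no-enzyme wells; nearly all actives have a fitted effect of over 25% in size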
Target sequence (P00811 whole entry, looked up): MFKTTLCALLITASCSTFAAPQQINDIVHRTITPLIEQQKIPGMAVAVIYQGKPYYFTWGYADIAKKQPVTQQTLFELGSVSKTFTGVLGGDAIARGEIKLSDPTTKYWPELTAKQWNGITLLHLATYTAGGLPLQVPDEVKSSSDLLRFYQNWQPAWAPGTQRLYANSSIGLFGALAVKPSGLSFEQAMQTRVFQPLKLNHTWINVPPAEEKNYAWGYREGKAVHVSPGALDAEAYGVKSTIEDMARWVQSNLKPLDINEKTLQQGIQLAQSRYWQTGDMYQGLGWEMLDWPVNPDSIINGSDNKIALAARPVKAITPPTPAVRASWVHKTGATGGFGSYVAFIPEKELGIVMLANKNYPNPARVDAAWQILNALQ
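20 mM phosphate pH 7.0 + 0.01% (detergent screen) or 0.0001% Triton X-100; 5.3 nM AmpC reagent; cpd preinc 15 min RT; nitrocefin (800 uM stock) to start; A480 q20 s × 4 min; Activity was normalised to no-enzyme and no-compound control wells.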
AmpC no deterg: inhibitors of E. coli AmpC beta-lactamase without detergent; P00811; Potency, µM (series often up to 57.1 µM), without a hit: at the top dose activity change, negative = inhibition, hits mostly inhibitors; AmpC nitrocefin hydrolysis, absorbance 480 nm, 0.0001% Triton; 330,000 tested, 0.52% active; AID 485341;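 also: potency is read from the fitted curve at half-maximal effect; plate controls were no compound for no effect and no enzyme for full effect; nearly all actives have a fitted effect of over 20% in size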
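20 mM phosphate pH 7.0 + 0.01% (detergent screen) or 0.0001% Triton X-100; 5.3 nM AmpC reagent; cpd preinc 15 min RT; nitrocefin (800 uM stock) to start; A480 q20 s × 4 min; Activity was normalised to no-enzyme and no-compound control wells.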
* marks the source's active call; other numbers are inactive results; ? = inconclusive; . = no result given; + = active, no number; [ ] = remark or other dose. Unless noted, calls follow the shape of the dose curve; as a rule, active = well fitted curve in the direction sought with a large enough effect; inconclusive = small, poorly fitted or top-dose-only effect, or another doubt; inactive = no such curve, though single readings can be large; an effect the other way counts as inactive or inconclusive.

SMILES	AMA1-RON2 inh	Shiga toxin inh	SARS PLpro yeast	CHX counter	AmpC detergent	AmpC no deterg
O=S(=O)(Nc1ccc(N2CCOCC2)cc1)c1ccccc1	-10.9%	-12.5	-3.7%	-1.7	-6.7%	-17.7%
COc1ccc(-c2noc(Cc3ccccc3OC)n2)cc1	37.2%	44.5	-7.9%	22.7	-15.5%	-5.3%
CN1CCN(Cc2nc(-c3cccs3)no2)CC1c1ccccc1 (centres undefined)	-4.4%	9.8	0.6%	-1.6	-6.1%	47.4%
O=C1NC(=Nc2ccc(F)cc2)SC1Cc1ccc(F)cc1 (centres undefined)	0.4%	11.5	0.8%	2.0	-5.4%	-58.3%
O=C(c1ccc([N+](=O)[O-])cc1)n1nc(-c2ccccc2)nc1NCc1ccccc1	0.0%	68.7*	3.6%	46.8*	-1.1%	-23.3%
CN(C)/N=C/C=C1\CCC/C(=C\c2ccc(F)c(F)c2)C1=O	?	+	-2.3%	86.6*	2.5%	-8.7%[2.29 µM]
O=C(CN1C(=O)S/C(=C\C=C\c2ccccc2)C1=O)Nc1ccccc1C(=O)O	-2.1%	-6.2	0.9%	-2.3	6.4%	-41.2%
COc1ccc([C@H]2CC(=O)C=C(c3ccc4cc[nH]c4c3)C2)cc1	-6.9%	.	-1.3%	.	0.3%	-4.9%
CCCc1ccc(C(=O)O/N=C(\N)c2ccccn2)cc1	33.1%	-24.8	-13.6%	-2.1	6.2%	-9.4%
CCCc1c(C(=O)N2CCN(c3ccccc3OC)CC2)cnn1-c1ccccc1	-20.9%	20.2	-1.5%	0.3	-7.2%	154.0%
Cc1cc(F)ccc1NCc1ccccc1-c1nnc(-c2ccccc2Cl)o1	.	.	.	.	16.1%	.
CS(=O)(=O)c1ccc2nc(NC(=O)c3cccc([N+](=O)[O-])c3)sc2c1	-1.4%	75.4*	2.5%	30.8*	?	-33.7%
O=C1Nc2ccccc2/C1=N/N=C/c1cccc(O)c1	2.8%	48.4*	-2.4%	48.8*	-8.4%	16.3%
O=c1[nH]c(NC2CCCCC2)c([N+](=O)[O-])c(=O)[nH]1	-5.6%	-4.0	16.8%	-1.1	89.1µM*	-12.8%
CNC(=O)c1c(NC(=O)c2ccco2)sc2c1CCC2	0.0%	48.5	-4.1%	31.3*	0.4%	43.5%
COc1ccc(-c2coc3cc(O)ccc3c2=O)cc1O	-1.2%	38.4*	0.6%	40.6*	5.4%	-41.0%
Cc1ccc(NC(=O)Nc2ccc3c(c2)CCC3)cc1	11.4%	53.7*	1.8%	47.8*	3.8%	-45.7%
COc1ccc(C(=O)Nc2nc3ccccc3[nH]2)cc1S(=O)(=O)N1CCCC1	-5.7%	75.0*	-5.6%	18.9*	0.8%	-8.3%
Cc1ccc(OCCN2CCN(C)CC2)c([N+](=O)[O-])c1	25.1µM*	18.1	-3.2%	-2.7	?	-14.9%
Fc1cc(Br)ccc1Nc1nc2ccccc2n2nnnc12	49.1%	42.5*	9.6%	26.9*	?	-17.9%
CO/N=C(/C(=O)N[C@@H]1C(=O)N2C(C(=O)O)=CCS[C@H]12)c1cnc(N)s1	.	-2.1	3.0%	-3.0	50.1µM*	-33.8%
CC[n+]1ccccc1/C=C/c1ccc(N(C)C)cc1	0.2%	-10.3	0.8%	-1.2	-8.7%	-15.0%
O=C(CN(C(=O)CNC(=O)c1cccs1)c1ccccc1F)NC1CCCCC1	-18.0%	-4.1	2.7%	-12.1	-12.9%	14.2%
Cc1cccc(C(C)C)c1NC(=O)c1ccc2c(c1)CCCN2S(C)(=O)=O	.	.	.	.	15.1%	.
Cc1noc(C)c1CSCC(=O)Nc1nc2ccccc2s1	-3.9%	7.8	-6.0%	21.0*	?	-29.3%
SMILES	AMA1-RON2 inh	Shiga toxin inh	SARS PLpro yeast	CHX counter	AmpC detergent	AmpC no deterg
COc1ccc(OC)c(NC(=O)c2ccc(NC(C)=O)cc2)c1	3.8%	-9.5	0.8%	8.7	2.0%	-4.2%
O=C(CSc1ccc(-c2nc3ccccc3[nH]2)cn1)Nc1ccc2c(c1)OCCO2	-1.6%	15.6	1.9%	18.2*	-2.7%	0.562µM*
Cc1ccc(C(=O)Nc2cc3c(oc2=O)CCCC3=O)cc1	7.5%	74.9*	3.0%	44.5*	-11.0%	-24.4%
COc1ccc(CNC(=O)/C=C/c2ccc(S(=O)(=O)NCc3ccco3)cc2)cc1OC	-2.4%	-3.4	-2.7%	0.8	-8.6%	-46.1%
COc1ccc(-c2nnc(SCC(=O)Nc3ncc(C(F)(F)F)cc3Cl)n2CC(C)C)cc1	-1.1%	-6.8	-5.4%	14.9*	-2.1%	39.0%
CN(C)c1nc(C=C(C#N)C#N)c(Cl)n1-c1ccc(F)cc1	-10.9%	6.5	-7.6%	24.0*	14.5%	1.9%
C(=N\n1c2ccccc2c2ccccc21)/c1ccccc1	-24.5%	-5.4	-1.1%	0.7	-2.0%	-18.7%
Cc1cccc(N2C(S)=C(C#N)C(=O)NC23CCCCC3)c1	-12.8%	-8.4	15.6%	-0.9	-4.5%	-18.2%
COc1ccc(C2CC(O)(c3ccccc3)Oc3c(C)ccc(C)c32)cc1 (centres undefined)	-5.5%	-3.4	-5.8%	-1.8	7.6%	-38.7%
C/C(=N\Nc1nc(-c2ccc(C)cc2C)cs1)c1cc2ccccc2oc1=O	43.1%	5.0	-19.1%	4.1	?	20µM*
Cc1ccc(CCNC(=O)c2ccc3c(c2)N(Cc2cccc(Cl)c2)C(=O)c2ccccc2S3(=O)=O)cc1	.	.	.	.	11.2%	.
Clc1ccc(/C=N/Nc2nnc(Cl)c3ccccc23)cc1	5.6%	55.0*	2.3%	18.1*	?	-11.0%
Cc1cc(C(=O)Nc2cccc([N+](=O)[O-])c2C)cs1	-0.9%	23.0	1.5%	26.3*	2.8%	-11.7%
O=C(NCc1ccccn1)c1ccc([N+](=O)[O-])cc1	35.6%	0.7	-10.5%	0.5	-9.5%	-14.0%
O=C(NCc1ccccn1)c1ccc(-c2ccccc2)cc1	0.2%	63.6*	-1.7%	35.7*	-0.6%	-9.2%
COc1ccc(C(=O)C(=NN)c2ccccc2)cc1	3.9%	.	.	.	.	.
COc1cc(/C=C/C(=O)c2ccc(C)cc2)ccc1OCC#N	-7.7%	107.3*	12.3%	81.1*	-0.2%	-6.6%
CCOC(=O)Cc1csc(NS(=O)(=O)c2cc(Cl)ccc2Cl)n1	30.5%	.	6.5%	-0.7	-7.9%	-40.0%
Cc1ccc(N(CC(=O)N2CCCC2)S(C)(=O)=O)cc1C	7.1%	-7.1	-1.6%	-1.8	3.6%	-8.1%
O=S(=O)(c1ccccc1Cl)N1CCCC1c1nc(-c2ccc(Cl)cc2)no1 (centres undefined)	13.1%	13.8	-0.9%	0.1	-3.4%	0.316µM*
O=C(Nc1ccccc1Cl)C(=O)c1cn(CC(=O)N2CCOCC2)c2ccccc12	-3.4%	46.1*	-0.7%	58.7*	-1.7%	93.2%

From PubChem BioAssay
